Results from PubChem BioAssay AID652217 (Sanford-Burnham Center for Chemical Genomics, 2013).
The whole screen tested about 1,800 compounds, of which about 240 (13%) were called active. No stated cut-off is given here; in the data, active means inhibition above about 40%; inactive means the rest. The full list was thinned out, with actives kept by preference.

Each molecule was assayed against NEDD8-conjugating enzyme Ubc12 (Homo sapiens) + NEDD8-activating enzyme E1 regulatory subunit (Homo sapiens) (UniProt P61081+Q13564) (assay: blockade of NEDD8 conjugation to cullin – biochemical, TR-FRET, single concentration, confirmation (AID 652217;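 further: neddylation substrate is the cullin 1 ring ligase complex with SKP2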)). Conditions: TR-FRET cullin neddylation biochemical assay; at 25 µM; stronger effect = higher value.
NEDD8-conjugating enzyme Ubc12 (Homo sapiens) + NEDD8-activating enzyme E1 regulatory subunit (Homo sapiens), sequence (P61081 whole entry, looked up): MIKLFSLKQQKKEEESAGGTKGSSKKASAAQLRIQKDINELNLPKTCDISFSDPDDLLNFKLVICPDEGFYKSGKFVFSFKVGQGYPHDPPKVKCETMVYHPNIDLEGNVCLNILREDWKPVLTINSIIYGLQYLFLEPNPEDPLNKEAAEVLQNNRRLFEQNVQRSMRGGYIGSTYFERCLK
NEDD8-conjugating enzyme Ubc12 (Homo sapiens) + NEDD8-activating enzyme E1 regulatory subunit (Homo sapiens), sequence (Q13564 whole entry, looked up): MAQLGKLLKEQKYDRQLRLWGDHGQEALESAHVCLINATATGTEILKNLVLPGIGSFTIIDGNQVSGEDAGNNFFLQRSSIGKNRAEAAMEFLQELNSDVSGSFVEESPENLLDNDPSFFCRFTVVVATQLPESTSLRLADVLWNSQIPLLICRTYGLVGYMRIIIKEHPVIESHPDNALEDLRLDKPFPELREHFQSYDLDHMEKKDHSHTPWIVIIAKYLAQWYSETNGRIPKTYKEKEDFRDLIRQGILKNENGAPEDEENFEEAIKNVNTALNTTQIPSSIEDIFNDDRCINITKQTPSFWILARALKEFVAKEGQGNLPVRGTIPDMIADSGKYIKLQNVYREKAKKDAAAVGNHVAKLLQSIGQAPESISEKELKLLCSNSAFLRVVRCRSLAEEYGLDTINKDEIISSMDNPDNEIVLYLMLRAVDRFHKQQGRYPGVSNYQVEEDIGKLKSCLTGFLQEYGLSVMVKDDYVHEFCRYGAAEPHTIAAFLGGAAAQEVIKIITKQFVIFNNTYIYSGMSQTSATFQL
In the case of `CC(=CCOc1ccc2ccc(=O)oc2c1)C1=CC(=O)C(C)(C)O1`, the inhibition is reported as 44.2% (active). `CCCCC(=O)N/N=C/c1c(O)n(CCC2=CCCCC2)c(=O)[nH]c1=O` was tested, and the inhibition was 2.57% (inactive). In the case of `CCN1c2nc3c(C)cccn3c(=O)c2CC2(C(=O)N(C)C(=O)N(C)C2=O)C1C` (centres undefined), the inhibition is reported as 9.81% (inactive). For `CCC(C)n1c(O)c(/C=N/Nc2nc3c(c(=O)n(C)c(=O)n3C)n2C)c(=O)[nH]c1=S` (centres undefined), the inhibition was -31.5% (inactive).
